Holding throughout (assay): DAPPL (digital affinity profiling via proximity ligation, sequencing); 10 mM Tris-HCl pH 7.5, 50 mM NaCl, 1 mM DTT, 4% glycerol, room temperature, 30 min; GST-TFs on glutathione beads, 16-mer random dsDNA library, 0.1% formaldehyde crosslink after washing; high values mean tight binding
Experiment [1] has as its target T1, FEV (Homo sapiens, UniProt Q99581 1-238).
T1 sequence: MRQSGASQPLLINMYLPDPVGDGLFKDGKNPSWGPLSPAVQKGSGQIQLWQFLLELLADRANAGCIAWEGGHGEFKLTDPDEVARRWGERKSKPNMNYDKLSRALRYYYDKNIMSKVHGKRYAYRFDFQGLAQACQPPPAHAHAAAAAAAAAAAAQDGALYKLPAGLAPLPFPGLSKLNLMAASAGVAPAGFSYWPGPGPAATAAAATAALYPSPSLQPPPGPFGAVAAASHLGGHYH
The settings on record: protein: recombinant; tags: N-terminal GST; dsDNA, one strand shown. In outline: (§1)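 Pools of DNA-barcoded human transcription factors, expressed in yeast as GST fusions on glutathione beads and combined with a tag-only sample, were incubated with 200 nmole of a 16-mer random double-stranded DNA library. Incubation took 30 min at room temperature in Tris/NaCl/DTT/glycerol buffer and was followed by washing, 0.1% formaldehyde crosslinking, proximity ligation (BsaI/T4 ligase, 1 h, 37 °C), PCR amplification and sequencing on an Illumina NextSeq500. Binding signal is the ratio of a hexamer's read frequency for a factor to its frequency for the tag-only sample.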

The target in experiment [2] is ETV5 (Homo sapiens, UniProt P41161 1-510). The settings on record: protein: recombinant; tags: N-terminal GST; dsDNA, one strand shown. The gist of the method:
as §1

Experiment [3] has as its target HSF1 (Homo sapiens, UniProt Q00613 1-529). The settings on record: protein: recombinant; tags: N-terminal GST; chain copies: 3; dsDNA, one strand shown. The gist of the method: as §1
The target of experiment [4] is T2, SPIC (Homo sapiens, UniProt Q8N5J4 1-248).
T2 sequence: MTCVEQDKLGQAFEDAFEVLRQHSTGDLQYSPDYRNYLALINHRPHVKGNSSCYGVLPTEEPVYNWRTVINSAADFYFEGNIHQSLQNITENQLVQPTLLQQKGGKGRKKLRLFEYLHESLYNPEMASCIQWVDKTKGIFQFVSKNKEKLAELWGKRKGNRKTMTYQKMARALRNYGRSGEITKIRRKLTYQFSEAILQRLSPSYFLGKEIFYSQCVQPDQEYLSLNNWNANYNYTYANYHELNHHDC
Conditions: protein: recombinant; tags: N-terminal GST; dsDNA, one strand shown. The gist of the method: as §1

Experiment [5] has as its target ELF4 (Homo sapiens, UniProt Q99607 1-663). Conditions: protein: recombinant; tags: N-terminal GST; dsDNA, one strand shown. In outline: as §1
Experiment [6] has as its target T3, ELK4 (Homo sapiens, UniProt P28324-2 1-405).
T3 sequence: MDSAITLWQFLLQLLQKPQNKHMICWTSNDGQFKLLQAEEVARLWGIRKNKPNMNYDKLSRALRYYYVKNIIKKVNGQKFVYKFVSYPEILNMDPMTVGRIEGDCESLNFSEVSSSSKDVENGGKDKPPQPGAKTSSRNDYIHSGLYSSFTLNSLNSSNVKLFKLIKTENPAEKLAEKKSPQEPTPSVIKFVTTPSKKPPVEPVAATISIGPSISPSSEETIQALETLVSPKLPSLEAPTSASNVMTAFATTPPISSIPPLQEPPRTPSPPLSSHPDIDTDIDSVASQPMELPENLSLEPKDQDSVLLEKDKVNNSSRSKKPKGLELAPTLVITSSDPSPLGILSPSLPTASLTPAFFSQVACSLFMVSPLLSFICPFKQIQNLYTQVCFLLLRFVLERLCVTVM
The settings on record: protein: recombinant; tags: N-terminal GST; dsDNA, one strand shown. The gist of the method:
as §1

The target of experiment [7] is T4, ETV2 (Homo sapiens, UniProt O00321 1-342).
T4 sequence: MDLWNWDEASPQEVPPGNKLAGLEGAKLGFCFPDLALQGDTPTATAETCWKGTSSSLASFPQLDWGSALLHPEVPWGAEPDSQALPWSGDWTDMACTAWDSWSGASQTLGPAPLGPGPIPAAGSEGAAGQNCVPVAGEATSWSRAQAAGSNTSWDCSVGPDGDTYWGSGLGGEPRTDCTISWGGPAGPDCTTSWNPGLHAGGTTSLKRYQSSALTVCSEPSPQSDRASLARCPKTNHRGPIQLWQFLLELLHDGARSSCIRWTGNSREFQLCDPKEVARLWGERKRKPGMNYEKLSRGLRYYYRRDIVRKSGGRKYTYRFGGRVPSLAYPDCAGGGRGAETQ
The settings on record: protein: recombinant; tags: N-terminal GST; dsDNA, one strand shown. The gist of the method:
as §1

Experiment [8] addresses T5, ELF3 (Homo sapiens, UniProt P78545 1-371).
T5 sequence: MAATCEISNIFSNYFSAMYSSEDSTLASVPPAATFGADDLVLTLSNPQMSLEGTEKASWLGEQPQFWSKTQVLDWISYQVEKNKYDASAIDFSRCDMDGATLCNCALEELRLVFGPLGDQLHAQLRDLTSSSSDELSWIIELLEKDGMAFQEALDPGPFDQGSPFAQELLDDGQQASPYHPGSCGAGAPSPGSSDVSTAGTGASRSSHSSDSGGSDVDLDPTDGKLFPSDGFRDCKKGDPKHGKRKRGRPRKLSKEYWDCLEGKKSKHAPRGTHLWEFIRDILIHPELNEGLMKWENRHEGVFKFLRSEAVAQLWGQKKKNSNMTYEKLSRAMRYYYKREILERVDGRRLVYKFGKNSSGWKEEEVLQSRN
The settings on record: protein: recombinant; tags: N-terminal GST; dsDNA, one strand shown. The gist of the method: as §1

Experiment [9] concerns the target CRX (Homo sapiens, UniProt O43186 1-299). The settings on record: protein: recombinant; tags: N-terminal GST; dsDNA, one strand shown. In outline:
as §1

Experiment [10] concerns the target ETV1 (Homo sapiens, UniProt P50549 1-477). Conditions: protein: recombinant; tags: N-terminal GST; dsDNA, one strand shown. In outline: as §1
In experiment [11] the target is T6, ERF (Homo sapiens, UniProt P50548 1-548).
T6 sequence: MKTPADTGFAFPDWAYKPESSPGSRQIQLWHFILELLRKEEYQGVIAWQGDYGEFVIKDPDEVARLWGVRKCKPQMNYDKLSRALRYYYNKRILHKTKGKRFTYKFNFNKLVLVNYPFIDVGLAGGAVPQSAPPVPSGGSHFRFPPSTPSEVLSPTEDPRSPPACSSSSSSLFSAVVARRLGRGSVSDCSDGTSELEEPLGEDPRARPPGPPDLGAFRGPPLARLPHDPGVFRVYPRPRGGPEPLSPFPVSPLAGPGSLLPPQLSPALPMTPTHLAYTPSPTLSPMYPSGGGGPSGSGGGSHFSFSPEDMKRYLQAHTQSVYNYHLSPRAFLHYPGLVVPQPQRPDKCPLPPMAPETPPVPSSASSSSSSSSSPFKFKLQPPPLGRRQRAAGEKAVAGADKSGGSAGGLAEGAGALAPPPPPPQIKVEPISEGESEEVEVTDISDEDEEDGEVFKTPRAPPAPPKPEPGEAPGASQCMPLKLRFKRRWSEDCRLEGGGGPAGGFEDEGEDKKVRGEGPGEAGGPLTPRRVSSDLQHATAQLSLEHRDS
Conditions: protein: recombinant; tags: N-terminal GST; dsDNA, one strand shown. The gist of the method: as §1

Experiment [12] deals with T7, ETV3L (Homo sapiens, UniProt Q6ZN32 1-361).
T7 sequence: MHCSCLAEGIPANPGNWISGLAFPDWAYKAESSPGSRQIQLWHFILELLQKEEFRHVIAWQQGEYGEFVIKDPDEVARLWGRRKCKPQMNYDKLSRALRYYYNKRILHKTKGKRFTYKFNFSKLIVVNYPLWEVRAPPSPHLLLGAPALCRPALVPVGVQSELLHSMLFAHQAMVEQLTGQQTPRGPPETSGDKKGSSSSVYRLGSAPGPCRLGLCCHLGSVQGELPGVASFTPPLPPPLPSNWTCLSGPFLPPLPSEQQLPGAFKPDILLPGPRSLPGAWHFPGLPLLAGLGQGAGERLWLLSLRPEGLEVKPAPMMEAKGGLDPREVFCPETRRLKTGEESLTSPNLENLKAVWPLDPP
Conditions: protein: recombinant; tags: N-terminal GST; dsDNA, one strand shown. The gist of the method:
as §1

The target of experiment [13] is T8, ETS2 (Homo sapiens, UniProt P15036 1-469).
T8 sequence: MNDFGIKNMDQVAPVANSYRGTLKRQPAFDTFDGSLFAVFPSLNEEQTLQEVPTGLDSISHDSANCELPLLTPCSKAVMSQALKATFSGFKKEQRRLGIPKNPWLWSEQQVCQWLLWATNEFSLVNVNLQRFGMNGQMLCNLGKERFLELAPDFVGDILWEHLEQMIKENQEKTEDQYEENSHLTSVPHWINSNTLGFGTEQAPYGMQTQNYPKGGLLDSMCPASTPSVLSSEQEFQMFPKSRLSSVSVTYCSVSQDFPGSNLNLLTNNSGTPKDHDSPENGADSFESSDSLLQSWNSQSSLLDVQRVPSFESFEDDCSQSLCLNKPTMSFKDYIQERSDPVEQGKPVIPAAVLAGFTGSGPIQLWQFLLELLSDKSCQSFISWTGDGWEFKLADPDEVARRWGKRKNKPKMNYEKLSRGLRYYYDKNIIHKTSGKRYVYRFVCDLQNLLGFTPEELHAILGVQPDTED
The settings on record: protein: recombinant; tags: N-terminal GST; dsDNA, one strand shown. In outline:
as §1

For experiment [14], the target named is T9, SPDEF (Homo sapiens, UniProt O95238 1-335).
T9 sequence: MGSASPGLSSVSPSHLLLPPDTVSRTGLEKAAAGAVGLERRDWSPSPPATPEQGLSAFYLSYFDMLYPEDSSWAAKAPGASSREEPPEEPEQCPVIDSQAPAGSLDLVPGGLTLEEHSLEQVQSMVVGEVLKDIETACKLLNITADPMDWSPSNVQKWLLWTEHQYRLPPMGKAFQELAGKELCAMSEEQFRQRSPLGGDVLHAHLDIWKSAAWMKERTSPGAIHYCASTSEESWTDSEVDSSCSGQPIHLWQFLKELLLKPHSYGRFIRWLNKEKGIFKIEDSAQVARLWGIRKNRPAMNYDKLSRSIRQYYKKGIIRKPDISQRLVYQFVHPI
Conditions: protein: recombinant; tags: N-terminal GST; dsDNA, one strand shown. In outline: as §1

Experiment [15] concerns the target T10, ETV7 (Homo sapiens, UniProt Q9Y603 1-341).
T10 sequence: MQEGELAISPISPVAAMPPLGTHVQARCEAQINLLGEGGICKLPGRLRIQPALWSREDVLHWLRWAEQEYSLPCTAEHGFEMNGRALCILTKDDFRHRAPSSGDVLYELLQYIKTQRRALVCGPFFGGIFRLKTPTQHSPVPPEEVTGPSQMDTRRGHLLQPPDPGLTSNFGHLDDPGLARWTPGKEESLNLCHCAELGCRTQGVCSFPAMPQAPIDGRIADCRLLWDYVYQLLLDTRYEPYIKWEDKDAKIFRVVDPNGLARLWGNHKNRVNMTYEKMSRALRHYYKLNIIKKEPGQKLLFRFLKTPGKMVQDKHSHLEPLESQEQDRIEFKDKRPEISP
The settings on record: protein: recombinant; tags: N-terminal GST; dsDNA, one strand shown. In outline: as §1

The target of experiment [16] is T11, ELF5 (Homo sapiens, UniProt Q9UKW6-2 1-255).
T11 sequence: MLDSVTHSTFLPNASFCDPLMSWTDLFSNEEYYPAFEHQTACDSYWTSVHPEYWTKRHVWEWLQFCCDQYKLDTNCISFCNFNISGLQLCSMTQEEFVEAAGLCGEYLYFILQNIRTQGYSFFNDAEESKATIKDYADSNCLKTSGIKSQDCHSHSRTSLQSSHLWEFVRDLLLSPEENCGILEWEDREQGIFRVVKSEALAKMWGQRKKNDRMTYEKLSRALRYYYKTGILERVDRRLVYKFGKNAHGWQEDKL
Conditions: protein: recombinant; tags: N-terminal GST; dsDNA, one strand shown. The gist of the method:
as §1

In experiment [17] the target is T12, ETV3 (Homo sapiens, UniProt P41162-2 1-143).
T12 sequence: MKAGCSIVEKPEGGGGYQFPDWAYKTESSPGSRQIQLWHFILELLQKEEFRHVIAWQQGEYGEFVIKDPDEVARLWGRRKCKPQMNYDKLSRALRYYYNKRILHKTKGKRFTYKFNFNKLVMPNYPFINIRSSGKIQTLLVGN
The settings on record: protein: recombinant; tags: N-terminal GST; dsDNA, one strand shown. The gist of the method: as §1

Experiment [18] deals with ETV6 (Homo sapiens, UniProt P41212 1-452). Conditions: protein: recombinant; tags: N-terminal GST; dsDNA, one strand shown. The gist of the method: as §1
Sequence of ETV6 (P41212 whole entry): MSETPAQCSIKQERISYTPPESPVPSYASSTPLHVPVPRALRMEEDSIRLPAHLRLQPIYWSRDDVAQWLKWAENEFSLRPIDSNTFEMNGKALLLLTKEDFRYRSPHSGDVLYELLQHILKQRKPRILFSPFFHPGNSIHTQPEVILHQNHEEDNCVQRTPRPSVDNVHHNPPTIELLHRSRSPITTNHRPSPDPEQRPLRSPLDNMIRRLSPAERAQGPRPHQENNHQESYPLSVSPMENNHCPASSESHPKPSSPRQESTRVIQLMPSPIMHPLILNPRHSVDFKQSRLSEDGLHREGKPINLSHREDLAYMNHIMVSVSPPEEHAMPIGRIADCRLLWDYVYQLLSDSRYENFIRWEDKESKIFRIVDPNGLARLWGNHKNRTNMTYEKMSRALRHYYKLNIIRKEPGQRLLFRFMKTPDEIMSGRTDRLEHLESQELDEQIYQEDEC

Sequence of ETV5 (P41161 whole entry): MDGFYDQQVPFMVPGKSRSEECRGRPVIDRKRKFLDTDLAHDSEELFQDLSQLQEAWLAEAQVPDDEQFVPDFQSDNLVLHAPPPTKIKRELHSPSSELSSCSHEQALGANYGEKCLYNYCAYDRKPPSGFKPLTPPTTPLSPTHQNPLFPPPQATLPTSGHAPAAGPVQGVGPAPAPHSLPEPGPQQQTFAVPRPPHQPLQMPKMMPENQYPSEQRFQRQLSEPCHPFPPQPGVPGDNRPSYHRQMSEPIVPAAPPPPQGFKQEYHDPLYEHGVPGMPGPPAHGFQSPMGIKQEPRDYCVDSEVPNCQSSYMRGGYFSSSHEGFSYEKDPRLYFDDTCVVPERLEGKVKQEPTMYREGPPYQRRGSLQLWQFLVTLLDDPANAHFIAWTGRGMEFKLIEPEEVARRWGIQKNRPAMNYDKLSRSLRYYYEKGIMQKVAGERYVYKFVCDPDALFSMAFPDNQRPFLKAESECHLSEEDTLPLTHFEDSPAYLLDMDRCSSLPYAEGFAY
Sequence of HSF1 (Q00613 whole entry): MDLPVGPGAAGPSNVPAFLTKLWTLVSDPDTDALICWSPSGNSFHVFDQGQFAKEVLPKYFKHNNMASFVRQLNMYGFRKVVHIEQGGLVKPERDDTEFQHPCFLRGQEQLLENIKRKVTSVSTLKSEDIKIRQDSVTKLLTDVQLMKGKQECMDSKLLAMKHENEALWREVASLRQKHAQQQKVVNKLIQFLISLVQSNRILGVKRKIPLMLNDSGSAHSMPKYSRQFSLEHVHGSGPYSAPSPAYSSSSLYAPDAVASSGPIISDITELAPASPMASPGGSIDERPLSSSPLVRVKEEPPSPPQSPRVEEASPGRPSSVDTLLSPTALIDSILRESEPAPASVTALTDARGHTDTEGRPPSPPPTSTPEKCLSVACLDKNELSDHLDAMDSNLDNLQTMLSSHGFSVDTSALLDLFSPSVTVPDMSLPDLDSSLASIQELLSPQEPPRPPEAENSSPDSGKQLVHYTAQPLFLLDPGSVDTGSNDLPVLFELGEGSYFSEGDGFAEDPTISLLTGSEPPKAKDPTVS
Sequence of ETV1 (P50549 whole entry): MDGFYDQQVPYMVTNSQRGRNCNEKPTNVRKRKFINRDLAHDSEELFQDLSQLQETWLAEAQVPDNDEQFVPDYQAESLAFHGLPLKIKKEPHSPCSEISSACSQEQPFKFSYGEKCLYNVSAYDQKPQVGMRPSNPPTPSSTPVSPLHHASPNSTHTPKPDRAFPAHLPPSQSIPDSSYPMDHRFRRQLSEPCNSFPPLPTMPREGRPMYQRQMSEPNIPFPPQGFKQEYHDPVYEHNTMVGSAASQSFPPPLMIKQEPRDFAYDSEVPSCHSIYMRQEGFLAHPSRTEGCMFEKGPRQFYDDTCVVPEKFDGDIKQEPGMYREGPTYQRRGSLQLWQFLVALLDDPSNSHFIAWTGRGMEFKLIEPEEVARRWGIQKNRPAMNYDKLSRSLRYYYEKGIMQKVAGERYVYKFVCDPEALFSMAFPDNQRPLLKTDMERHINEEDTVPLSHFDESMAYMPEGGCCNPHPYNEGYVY
Sequence of ELF4 (Q99607 whole entry): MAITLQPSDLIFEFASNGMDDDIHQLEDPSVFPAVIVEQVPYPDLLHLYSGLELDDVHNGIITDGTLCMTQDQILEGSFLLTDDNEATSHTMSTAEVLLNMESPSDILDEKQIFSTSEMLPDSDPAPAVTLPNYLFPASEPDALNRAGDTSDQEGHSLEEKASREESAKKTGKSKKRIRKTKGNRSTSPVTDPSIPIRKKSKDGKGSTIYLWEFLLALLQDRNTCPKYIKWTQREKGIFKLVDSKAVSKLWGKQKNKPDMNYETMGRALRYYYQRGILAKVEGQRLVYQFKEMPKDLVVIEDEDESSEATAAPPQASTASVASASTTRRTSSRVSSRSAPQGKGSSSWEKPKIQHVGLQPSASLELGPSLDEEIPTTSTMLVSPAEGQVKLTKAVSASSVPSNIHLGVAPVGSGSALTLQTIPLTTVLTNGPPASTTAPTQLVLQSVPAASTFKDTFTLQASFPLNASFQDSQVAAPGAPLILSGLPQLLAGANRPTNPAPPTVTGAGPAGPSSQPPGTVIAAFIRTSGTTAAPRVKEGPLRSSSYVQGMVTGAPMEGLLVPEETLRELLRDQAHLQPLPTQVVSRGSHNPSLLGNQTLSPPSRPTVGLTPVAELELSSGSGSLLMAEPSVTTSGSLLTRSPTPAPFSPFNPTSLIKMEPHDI
Sequence of CRX (O43186 whole entry): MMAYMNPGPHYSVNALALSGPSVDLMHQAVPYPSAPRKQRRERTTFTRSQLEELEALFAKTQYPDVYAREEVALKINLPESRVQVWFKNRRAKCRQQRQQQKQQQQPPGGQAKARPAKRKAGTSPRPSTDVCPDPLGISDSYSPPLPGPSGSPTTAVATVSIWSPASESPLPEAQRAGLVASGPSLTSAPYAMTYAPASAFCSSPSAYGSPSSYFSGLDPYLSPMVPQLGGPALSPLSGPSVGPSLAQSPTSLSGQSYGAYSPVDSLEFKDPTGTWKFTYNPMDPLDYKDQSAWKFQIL

Turning to TCTTGT, the binding signal was 1.52 fold enrichment (6-mer frequency, TF over GST control) in experiment [1]; 1.49 fold enrichment (6-mer frequency, TF over GST control) in experiment [2]; 1.55 fold enrichment (6-mer frequency, TF over GST control) in experiment [3]; 1.39 fold enrichment (6-mer frequency, TF over GST control) in [4]; 1.66 fold enrichment (6-mer frequency, TF over GST control) in experiment [5]; 1.49 fold enrichment (6-mer frequency, TF over GST control) in experiment [6]. Also, the binding signal in experiment [7] was 1.4 fold enrichment (6-mer frequency, TF over GST control); in [8], 1.55 fold enrichment (6-mer frequency, TF over GST control); in experiment [9] it was 1.48 fold enrichment (6-mer frequency, TF over GST control); in experiment [10], 1.57 fold enrichment (6-mer frequency, TF over GST control); in experiment [11], 1.68 fold enrichment (6-mer frequency, TF over GST control); in experiment [12], 1.61 fold enrichment (6-mer frequency, TF over GST control). In addition, the binding signal is 1.47 fold enrichment (6-mer frequency, TF over GST control) in experiment [13]; 1.57 fold enrichment (6-mer frequency, TF over GST control) in experiment [14]; 1.57 fold enrichment (6-mer frequency, TF over GST control) in experiment [15]; 1.42 fold enrichment (6-mer frequency, TF over GST control) in experiment [16]; 1.5 fold enrichment (6-mer frequency, TF over GST control) in experiment [17]; 1.48 fold enrichment (6-mer frequency, TF over GST control) in experiment [18].

These data come from paper PMC7862700, “An all-to-all approach to the identification of sequence-specific readers for epigenetic DNA modifications on cytosine”.
